Results reported in PubChem BioAssay AID1159580 (chemical genetic matrix, 2015).
The campaign covered roughly 5,500 compounds. About 2,000 (36%) were called active. About 18% were inconclusive and are not listed. Rule as the data show it: active = normalized growth mostly below about 0.91 (no sharp cut-off); inconclusive = no clear call, values can overlap the other calls; inactive = mostly above about 0.92. Some of the results follow.

Assay: chemical genetic growth profiling, strain panel (AID 1159580);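 also: tested at 20 µM; growth read once vehicle control cultures reached saturation at 30 °C; 1 = growth at the plate median or of vehicle wells; lower values mean less growth of the strain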
Settings: growth OD

Measured: normalized growth

NC(=O)c1cc([N+](=O)[O-])cc([N+](=O)[O-])c1
active: S. cerevisiae deletion strains, locus YNL248C, strain rpa49, active compounds read low 0.879
inactive: S. cerevisiae deletion strains, locus YJR075W, strain HOC1, active compounds read low 1 | S. cerevisiae deletion strains, locus YKL009W, strain mrt4, active compounds read low 0.985 | S. cerevisiae deletion strains, locus YKL068W, active compounds read low 1 | S. cerevisiae deletion strains, locus YKL085W, strain MDH1 (second series), active compounds read low 0.999 | S. cerevisiae deletion strains, locus YKL085W, strain MDH1, active compounds read low 0.999 | S. cerevisiae deletion strains, locus YKL160W, strain elf1, active compounds read low 1.01 | S. cerevisiae deletion strains, locus YKL190W, strain CNB1, active compounds read low 1.01 | S. cerevisiae deletion strains, locus YKR001C, strain vps1, active compounds read low 0.997 | S. cerevisiae deletion strains, locus YKR026C, strain gcn3, active compounds read low 1.02 | S. cerevisiae deletion strains, locus YKR091W, strain srl3, active compounds read low 1.02 | S. cerevisiae deletion strains, locus YLL001W, strain dnm1, active compounds read low 1.06 | S. cerevisiae deletion strains, locus YLL026W, active compounds read low 1.01 | S. cerevisiae deletion strains, locus YLL041C, strain sdh2, active compounds read low 1 | S. cerevisiae deletion strains, locus YLR027C, strain aat2, active compounds read low 0.989 | S. cerevisiae deletion strains, locus YLR039C, strain RIC1, active compounds read low 1.24 | S. cerevisiae deletion strains, locus YLR058C, strain SHM2, active compounds read low 1.01 | S. cerevisiae deletion strains, locus YLR102C, strain apc9, active compounds read low 1 | S. cerevisiae deletion strains, locus YLR113W, strain HOG1, active compounds read low 0.988 | S. cerevisiae deletion strains, locus YLR221C, strain rsa3, active compounds read low 1.02 | S. cerevisiae deletion strains, locus YLR258W, strain gsy2, active compounds read low 1 | S. cerevisiae deletion strains, locus YLR262C, strain YPT6 (second series), active compounds read low 1.11 | S. cerevisiae deletion strains, locus YLR262C, strain YPT6, active compounds read low 1.2 | S. cerevisiae deletion strains, locus YLR268W, strain sec22, active compounds read low 0.963 | S. cerevisiae deletion strains, locus YLR320W, strain mms22, active compounds read low 1.01 | S. cerevisiae deletion strains, locus YLR330W, strain CHS5, active compounds read low 1.02 | S. cerevisiae deletion strains, locus YLR342W, strain FKS1 (second series), active compounds read low 1.02 | S. cerevisiae deletion strains, locus YLR342W, strain FKS1, active compounds read low 1.02 | S. cerevisiae deletion strains, locus YLR357W, strain rsc2, active compounds read low 1 | S. cerevisiae deletion strains, locus YLR370C, strain arc18, active compounds read low 1.02 | S. cerevisiae deletion strains, locus YLR371W, strain rom2, active compounds read low 0.998 | S. cerevisiae deletion strains, locus YLR384C, strain iki3, active compounds read low 1.02 | S. cerevisiae deletion strains, locus YLR418C, strain cdc73, active compounds read low 0.861 | S. cerevisiae deletion strains, locus YML016C, strain PPZ1, active compounds read low 1.03 | S. cerevisiae deletion strains, locus YML032C, strain rad52, active compounds read low 0.974 | S. cerevisiae deletion strains, locus YML120C, strain ndi1, active compounds read low 1.02 | S. cerevisiae deletion strains, locus YML124C, strain tub3, active compounds read low 0.998 | S. cerevisiae deletion strains, locus YMR058W, strain fet3, active compounds read low 0.955 | S. cerevisiae deletion strains, locus YMR078C, strain ctf18, active compounds read low 0.999 | S. cerevisiae deletion strains, locus YMR125W, strain sto1, active compounds read low 1.01 | S. cerevisiae deletion strains, locus YMR129W, active compounds read low 1.02 | S. cerevisiae deletion strains, locus YMR205C, strain PFK2, active compounds read low 1.04 | S. cerevisiae deletion strains, locus YMR223W, strain ubp8, active compounds read low 0.979 | S. cerevisiae deletion strains, locus YMR231W, strain pep5, active compounds read low 1.01 | S. cerevisiae deletion strains, locus YMR307W, strain GAS1, active compounds read low 0.972 | S. cerevisiae deletion strains, locus YNL067W, strain RPL9B, active compounds read low 0.999 | S. cerevisiae deletion strains, locus YNL071W, strain lat1, active compounds read low 0.998 | S. cerevisiae deletion strains, locus YNL128W, strain TEP1, active compounds read low 0.982 | S. cerevisiae deletion strains, locus YNL183C, strain NPR1, active compounds read low 0.935 | S. cerevisiae deletion strains, locus YNL209W, strain ssb2, active compounds read low 1.01 | S. cerevisiae deletion strains, locus YNL233W, strain BNI4, active compounds read low 1.01 | S. cerevisiae deletion strains, locus YNL250W, strain rad50, active compounds read low 1.01 | S. cerevisiae deletion strains, locus YNL271C, strain bni1, active compounds read low 0.974 | S. cerevisiae deletion strains, locus YNL298W, strain CLA4, active compounds read low 0.983 | S. cerevisiae deletion strains, locus YNL307C, strain MCK1, active compounds read low 0.979 | S. cerevisiae deletion strains, locus YNL322C, strain KRE1 (second series), active compounds read low 1.04 | S. cerevisiae deletion strains, locus YNL322C, strain KRE1, active compounds read low 1.02 | S. cerevisiae deletion strains, locus YNR049C, strain mso1, active compounds read low 1.01 | S. cerevisiae deletion strains, locus YNR052C, strain pop2, active compounds read low 0.985 | S. cerevisiae deletion strains, locus YOL006C, strain TOP1, active compounds read low 0.927 | S. cerevisiae deletion strains, locus YOL012C, strain htz1 0.763 | S. cerevisiae deletion strains, locus YOL147C, strain pex11, active compounds read low 0.998 | S. cerevisiae deletion strains, locus YOR001W, strain rrp6, active compounds read low 0.984 | S. cerevisiae deletion strains, locus YOR061W, strain CKA2, active compounds read low 1.01 | S. cerevisiae deletion strains, locus YOR069W, strain VPS5, active compounds read low 1.01 | S. cerevisiae deletion strains, locus YOR070C, strain gyp1, active compounds read low 1 | S. cerevisiae deletion strains, locus YOR080W, strain dia2, active compounds read low 1.02 | S. cerevisiae deletion strains, locus YOR083W, strain WHI5, active compounds read low 1.02 | S. cerevisiae deletion strains, locus YOR106W, strain vam3, active compounds read low 1 | S. cerevisiae deletion strains, locus YOR136W, strain idh2, active compounds read low 0.993 | S. cerevisiae deletion strains, locus YOR144C, strain elg1, active compounds read low 0.998 | S. cerevisiae deletion strains, locus YOR184W, strain ser1, active compounds read low 0.976 | S. cerevisiae deletion strains, locus YOR231W, strain MKK1, active compounds read low 0.963 | S. cerevisiae deletion strains, locus YOR265W, strain rbl2, active compounds read low 1 | S. cerevisiae deletion strains, locus YOR270C, strain vph1, active compounds read low 1.02 | S. cerevisiae deletion strains, locus YOR290C, strain snf2, active compounds read low 1.01 | S. cerevisiae deletion strains, locus YOR316C, strain cot1, active compounds read low 0.995 | S. cerevisiae deletion strains, locus YPL051W, strain arl3, active compounds read low 0.97 | S. cerevisiae deletion strains, locus YPL055C, strain LGE1, active compounds read low 0.96 | S. cerevisiae deletion strains, locus YPL078C, strain atp4, active compounds read low 1.01 | S. cerevisiae deletion strains, locus YPL106C, strain sse1, active compounds read low 1.02 | S. cerevisiae deletion strains, locus YPL240C, strain hsp82, active compounds read low 1.01 | S. cerevisiae deletion strains, locus YPL241C, strain CIN2, active compounds read low 1.03 | S. cerevisiae deletion strains, locus YPL256C, strain CLN2, active compounds read low 0.965 | S. cerevisiae deletion strains, locus YPR119W, strain clb2, active compounds read low 1 | S. cerevisiae deletion strains, locus YPR141C, strain kar3, active compounds read low 1 | S. cerevisiae deletion strains, locus YPR163C, strain tif3, active compounds read low 0.995 | S. cerevisiae deletion strains, locus YPR167C, strain met16, active compounds read low 0.992 | S. cerevisiae deletion strains, strain wtn01, active compounds read low 0.98 | S. cerevisiae strains, strain wild type, active compounds read low 1.01
